Data on 33 compounds can be found in PubChem BioAssay (NCATS).

Inconclusive results are not listed. Calls of active or inactive are those of the source. Unless noted, calls follow the shape of the dose curve; as a rule, active = well fitted curve in the direction sought with a large enough effect; inconclusive = small, poorly fitted or top-dose-only effect, or another doubt; inactive = no such curve, though single readings can be large; an effect the other way counts as inactive or inconclusive.

Assay [1] is described as follows: qHTS to identify inhibitors of the type 1 interferon - major histocompatibility complex class I in skeletal muscle: primary screen against the NCATS Pharmaceutical Collection (AID 1347407).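 Also: luminescence of HiBiT knocked into endogenous HLA-B as interferon-induced MHC class I level.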 The procedure, abridged: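 Immortalized human myoblasts (C25cl48) with HiBiT knocked into endogenous HLA-B*08:01 were stimulated with 4 ng/ml IFN-beta and treated with compounds (8-point, 1:5, top 46 uM final) for 24 h at 37 C; HiBiT lytic luminescence read.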
Background: In qHTS, concentration-response curves come from the screen itself.

Assay [2] deals with Protein phosphatase 1D (Homo sapiens) (UniProt O15297). Nature of the assay: RapidFire Mass Spectrometry qHTS Assay for Modulators of WT P53-Induced Phosphatase 1 (WIP1) (AID 1347424).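 Also: amount of dephosphorylated VEPPL-S-QETFS peptide product formed by WIP1; series mostly up to about 63 µM.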 An outline of the steps:
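Mass-spectrometric measurement of dephosphorylated peptide after a 5 min room-temperature reaction of 10 nM WIP1 with 2 uM phosphopeptide, following 1 h compound preincubation in 30 mM MgCl2 buffer.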

For assay [3] the target is unchanged. Nature of the assay: Rhodamine-PBP qHTS Assay for Modulators of WT P53-Induced Phosphatase 1 (WIP1) (AID 1347425). An outline of the steps: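 Read-out: Rhodamine-PBP fluorescence (ex 525/em 598 nm) for released Pi, read each minute for 11 min after adding 10 uM VEPPL-pS-QETFS; signal taken as f1 minus pre-substrate f0. Enzyme 5 nM WIP1 with 1 hr room-temperature compound preincubation.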

The nature of assay [4]: Primary qHTS for Huh7 cytotoxicity: counterscreen for inhibitors of MERS-S pseudotyped particle cell entry (AID 1479147; calls by dose curve).
A short description of assay [5]: Primary qHTS for Vero E6 cytotoxicity: counterscreen for inhibitors of SARS-S pseudo-typed particle cell entry (AID 1479150; calls by dose curve).
Assay [6] in a line: Primary qHTS for inhibitors of La Crosse Virus (LACV) - induced cell death in SH-SY5Y cells (AID 1508616).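 Also: top concentration of the series differs between compounds; higher means more rescue of cells from virus-induced death.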 The procedure, abridged:
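Cytopathicity rescue screen: compounds pinned onto SH-SY5Y cells, which are then infected with LACV (MOI 0.01) and held 6 days at 37C. Percent activity is scaled between infected DMSO control and uninfected DMSO control.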

The target in assay [7] is Calcium and integrin-binding protein 1 (Homo sapiens) (UniProt Q99828). The experiment in a line: Primary qHTS for Identification of Calcium Integrin Binding Protein 1 (CIB1) Competitor (AID 1508620).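 Also: GST tagged CIB1 binding a fluorescein labelled alphaIIb integrin peptide tracer; top concentration of the series differs between compounds.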 The procedure, abridged:
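Fluorescence polarization competition: CIB1-GST (1 uM final) preincubated with compound 15 min at room temperature, then FITC-labeled alphaIIb peptide (100 nM final) added for another 15 min. Polarization read at Ex 480/Em 540.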

Assay [8] is described as follows: Counterscreen qHTS for small molecule stabilizers of the endoplasmic reticulum resident proteome: GLuc-NoTag assay (AID 1508627). Also: series mostly up to about 76 µM. The procedure, abridged:
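Secreted GLuc lacking the SERCaMP modification is measured in SH-SY5Y cells exposed to compound for 19 h and then to thapsigargin (100 nM, 4 h) to deplete ER calcium; hits retested at 11 concentrations, up to 76.6 uM.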
For orientation: The purpose of a counterscreen is to sort out artefacts and off-target activity.

In assay [9] the target is Calcium and integrin-binding protein 1 (Homo sapiens) (UniProt Q99828). The experiment in a line: Confirmatory qHTS for Identification of Calcium Integrin Binding Protein 1 (CIB1) Competitor (AID 1508617). Also: potency is read from the fitted curve at half-maximal effect; nearly all actives have a fitted effect of over 65% in size. An outline of the steps: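 Fluorescence polarization competition: CIB1-GST (1 uM final) in 5 mM HEPES pH 7.4, 125 mM NaCl, 5 mM CaCl2, 0.01% Tween20 preincubated 15 min RT with compound (up to 114 uM), then FITC-alphaIIb peptide (100 nM) added, 15 min RT.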

Assay [10] is described as follows: Confirmatory qHTS for small molecule stabilizers of the endoplasmic reticulum resident proteome: Secreted ER Calcium Modulated Protein (SERCaMP) assay (AID 1508628). Also: nearly all actives have a fitted effect of over 40% in size. Also: potency is read from the fitted curve at half-maximal effect. The procedure, abridged:
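GLuc-SERCaMP-expressing SH-SY5Y cells, pretreated 16 h with compound, are challenged with thapsigargin to empty ER calcium stores; after 4 h, coelenterazine is added directly to the medium and luminescence is imaged.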

Calcium and integrin-binding protein 1 (Homo sapiens), sequence (Q99828 whole entry, looked up): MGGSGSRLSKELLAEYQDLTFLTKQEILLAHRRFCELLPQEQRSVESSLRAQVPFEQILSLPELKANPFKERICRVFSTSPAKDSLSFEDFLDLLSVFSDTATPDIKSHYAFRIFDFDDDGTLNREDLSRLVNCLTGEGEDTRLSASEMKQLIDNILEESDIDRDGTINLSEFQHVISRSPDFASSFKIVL
Protein phosphatase 1D (Homo sapiens), sequence (O15297 whole entry, looked up): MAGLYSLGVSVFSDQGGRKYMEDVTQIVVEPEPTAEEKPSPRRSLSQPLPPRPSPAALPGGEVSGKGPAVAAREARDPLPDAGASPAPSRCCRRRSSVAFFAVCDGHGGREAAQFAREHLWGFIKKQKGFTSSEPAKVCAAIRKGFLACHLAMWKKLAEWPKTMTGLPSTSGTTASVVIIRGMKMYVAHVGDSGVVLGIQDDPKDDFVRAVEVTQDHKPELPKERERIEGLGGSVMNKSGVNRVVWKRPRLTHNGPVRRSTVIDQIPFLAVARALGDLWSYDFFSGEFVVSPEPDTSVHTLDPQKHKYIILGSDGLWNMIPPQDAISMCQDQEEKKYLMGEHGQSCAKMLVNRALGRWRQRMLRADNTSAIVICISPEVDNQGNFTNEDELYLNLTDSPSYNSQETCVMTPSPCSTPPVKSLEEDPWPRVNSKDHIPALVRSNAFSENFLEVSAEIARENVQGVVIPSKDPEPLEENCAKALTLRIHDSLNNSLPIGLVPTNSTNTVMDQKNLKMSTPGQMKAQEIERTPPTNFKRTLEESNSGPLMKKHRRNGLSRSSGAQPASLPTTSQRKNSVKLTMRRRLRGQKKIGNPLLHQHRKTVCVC

Regarding `O=C1CN2CCOC2(c2ccccc2Cl)c2cc(Cl)ccc2N1` (configuration not stated), the Potency result in assay [1], in assay [2], in assay [4], in [5] and in assay [7] was “inactive” in each case. Moreover, the compound was called inactive in [3] and in [6].

In the case of `CC1Sc2c(C(=O)O)c(=O)c3cc(F)c(N4CCNCC4)cc3n21` (configuration not stated), the Potency result in assay [1], in assay [2] and in assay [7] was “inactive” each time. The call in assay [3] and in [6] was inactive.

In the case of `CN1C2CCC(C)(C)C1CC(OC(=O)C(O)(c1cccs1)c1cccs1)C2` (configuration not stated), the Potency result in assay [1], in assay [2], in assay [4], in assay [5], in assay [7] and in [8] was “inactive” each time. Besides, the compound was called inactive in assay [3] and in assay [6].

Regarding `NCc1cccnc1`, the Potency result in [1], in assay [2] and in [7] was “inactive” in each case. The outcome in assay [3] and in assay [6] was inactive.

On to `CCC1(CC)C(=O)NC(=O)NC1=O`, for which the Potency entry in assay [1] and in [2] was “inactive” each time. In addition, the result in assay [3] and in assay [6] was inactive.

For `CC(C(O)c1ccccc1)N(C)C/C=C/c1ccccc1` (configuration not stated), the Potency entry in assay [1], in assay [2], in assay [4], in assay [5] and in assay [7] was “inactive” in each case. Besides, the result in [3] and in assay [6] was inactive.

Turning to `COc1ccc(OC)c(CC(C)N)c1` (configuration not stated), the Potency entry in [1], in assay [2] and in [7] was “inactive” throughout. Besides, the compound was called inactive in [3] and in assay [6].

For `CN(C)CCc1c[nH]c2cccc(O)c12`, the Potency entry in assay [1] and in [2] was “inactive” in each case. The outcome in [3] and in [6] was inactive. For the same compound, the Potency in assay [9] is 126 µM (active).

Take `COc1cc(C[C@@H](C)N)c(OC)cc1Br`: the Potency result in assay [1], in [2] and in assay [7] was “inactive” in each case. The compound was classed as inactive in assay [3] and in [6].

As for `CC[C@H]1C[C@@H]2C[C@H]3c4[nH]c5ccc(OC)cc5c4CCN(C2)[C@@H]13`, the Potency entry in assay [1], in [2] and in assay [7] was “inactive” throughout. For the same compound, the compound was called inactive in assay [3] and in assay [6].

As for `C[N+]1(CCC(C(N)=O)(c2ccccc2)c2ccccc2)CCCCC1`, the Potency result in assay [1], in [2] and in assay [7] was “inactive” each time. Moreover, the outcome in [3] and in [6] was inactive.

For `CN1C(=O)CN=C(c2ccccc2)c2cc([N+](=O)[O-])ccc21`, the Potency result in assay [1], in [2] and in assay [7] was “inactive” throughout. The compound was classed as inactive in [3] and in assay [6].

In the case of `COP(=S)(OC)Oc1ccc(Sc2ccc(OP(=S)(OC)OC)cc2)cc1`, the Potency entry in assay [1], in assay [2] and in [7] was “inactive” in each case. The outcome in assay [3] and in assay [6] was inactive.

On to `CN1CCC(N(Cc2ccccc2)c2ccccc2)CC1`, for which the Potency entry in assay [1], in assay [2] and in assay [7] was “inactive” throughout. Also, the outcome in assay [3] and in assay [6] was inactive.

With `CN1[C@@H]2CC[C@H]1CC(OC(=O)c1cc(Cl)cc(Cl)c1)C2` (some centres not stated), the Potency result in assay [1], in assay [2], in [7], in assay [8] and in assay [10] was “inactive” in each case. In addition, the compound was called inactive in [3] and in [6].

Regarding `Nc1ccc(Cl)cc1C(=O)c1ccccc1F`, the Potency entry in [1], in assay [2] and in [7] was “inactive” each time. Also, the compound was called inactive in assay [3] and in [6].

As to `Sc1ccccc1Cl`, the Potency result in assay [1], in [2] and in assay [7] was “inactive” throughout. The compound was called inactive in [3] and in assay [6].

As for `CCC1(c2ccccc2)CCC(=O)NC1=O` (configuration not stated), the Potency entry in [1], in assay [2] and in [7] was “inactive” in each case. Also, the compound was classed as inactive in assay [3] and in assay [6].

Consider `O=c1[nH]c2cc(Cl)ccc2n1C1CCNCC1`, for which the Potency result in assay [1], in assay [2] and in assay [7] was “inactive” each time. For the same compound, the result in assay [3] and in [6] was inactive.

With `Cc1nc2ccccc2c(=O)n1-c1ccccc1Cl`, the Potency entry in assay [1], in [2] and in assay [7] was “inactive” in each case. Moreover, the compound was classed as inactive in assay [3] and in assay [6].

For the compound `ClC1=C(Cl)C2(Cl)C(CBr)CC1(Cl)C2(Cl)Cl` (configuration not stated), the Potency result in assay [1], in assay [2] and in assay [7] was “inactive” in each case. In addition, the result in [3] and in assay [6] was inactive.

On to `CN1C[C@@H](NS(=O)(=O)N(C)C)C[C@@H]2c3cccc4c3c(cn4C)C[C@H]21`, for which the Potency result in [1], in [2] and in [7] was “inactive” each time. Moreover, the call in assay [3] and in [6] was inactive.

For the compound `COc1cc(CC#N)cc(OC)c1OC`, the Potency result in assay [1], in [2] and in assay [7] was “inactive” throughout. The compound was classed as inactive in assay [3] and in assay [6].

As for `CNC(C)Cc1ccc2c(c1)OCO2` (configuration not stated), the Potency result in assay [1], in assay [2] and in assay [7] was “inactive” throughout. Further, the call in assay [3] and in [6] was inactive.

Regarding `c1cc2c(c(N3CCNCC3)c1)OCCO2`, the Potency result in assay [1], in assay [2], in assay [7], in assay [8] and in [10] was “inactive” each time. Moreover, the compound was classed as inactive in assay [3] and in [6].

Consider `CN1C(=O)CN=C(c2ccccc2)c2cc(Cl)ccc21`, for which the Potency result in assay [1], in assay [2] and in assay [7] was “inactive” in each case. Also, the compound was classed as inactive in assay [3] and in [6].

As for `NC1(c2ccccc2)CCCCC1`, the Potency result in assay [1], in assay [2], in assay [7] and in [8] was “inactive” in each case. The compound was classed as inactive in assay [3] and in assay [6]. Further, the Potency in assay [10] was 56.2 µM (active).

For `CNC(=O)NC(O)C(Cl)(Cl)Cl` (configuration not stated), the Potency result in assay [1], in assay [2] and in [7] was “inactive” in each case. In addition, the compound was called inactive in assay [3] and in assay [6].

As to `Oc1c(Br)cc(Br)cc1Br`, the Potency entry in assay [1], in [2] and in [7] was “inactive” each time. Besides, the compound was classed as inactive in [3] and in assay [6].

As for `Cc1ncc2n1-c1ccc(Cl)cc1C(c1ccccc1F)=NC2`, the Potency result in assay [1], in assay [2] and in [7] was “inactive” throughout. Besides, the result in assay [3] and in assay [6] was inactive.

Take `C[C@]12C=CC(=O)C=C1CC[C@@H]1[C@@H]2CC[C@@]2(C)[C@H]1CC[C@]2(C)O`: the Potency result in assay [1], in assay [2] and in assay [7] was “inactive” each time. The compound was called inactive in assay [3] and in [6].

Consider `COCC(=O)N(c1c(C)cccc1C)C(C)C(=O)OC` (configuration not stated), for which the Potency result in assay [1], in assay [2] and in [7] was “inactive” throughout. In addition, the outcome in assay [3] and in [6] was inactive.

As to `CCc1cc(OC)c(C[C@H](C)N)cc1OC`, the Potency entry in assay [1], in assay [2] and in assay [7] was “inactive” in each case. For the same compound, the outcome in assay [3] and in assay [6] was inactive.
